Laboratory results as given in the supplement of paper PMC6897291.
Structures can show the parent of a compound that is named as a salt.

Each compound was assayed on RIVA (assay: growth inhibition by drug plus 177Lu-lilotomab satetraxetan (1 - RLU/untreated control) (fraction); higher = stronger inhibition). Conditions: 100 nM; time (day): 6; 177Lu-lilotomab satetraxetan 0.5 ug/ml.
Method in brief: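 RIVA or U-2932 cells were left untreated or pretreated for 18 h with a radiolabelled anti-CD37 antibody conjugate (~600 MBq/mg) at 0.5 µg/ml for RIVA or 1 µg/ml for U-2932. The cells were then washed and seeded at 3,000 cells/well on plates pre-printed with the Selleck Cambridge Cancer Compound library, dosed at 10/100 nM for RIVA and 10/1,000 nM for U-2932. From day 3, RealTime-Glo luminescence was read daily after 1 h at 37°C. Growth inhibition was taken as one minus RLU over the mean of the untreated no-drug wells, of which there were 48 per plate.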

SMILES | growth inhibition by drug plus 177Lu-lilotomab satetraxetan
Nc1cc(C(F)(F)F)c(-c2cc(N3CCOCC3)nc(N3CCOCC3)n2)cn1 | 0.384
CC(C)(C)c1ccc(S(=O)(=O)/C=C/C#N)cc1 | 0.495
C[C@]1(c2nc3c(C(N)=O)cccc3[nH]2)CCCN1 [ABT-888 (Veliparib)] | 0.427
Cc1ccc(NC(=O)c2ccc(CN3CC[C@H](N(C)C)C3)c(C(F)(F)F)c2)cc1Nc1nccc(-c2cncnc2)n1 [Bafetinib (INNO-406)] | 0.535
C[C@]12CC[C@@H]3c4ccc(O)cc4CC[C@H]3[C@@H]1CCC2=O [Estrone] | 0.475
O=C(c1ccc(OCCN2CCCCC2)cc1)c1c(-c2ccc(O)cc2)sc2cc(O)ccc12 [Evista (Raloxifene Hydrochloride)] | 0.447
CCN(CC)CCNC(=O)c1c(C)[nH]c(/C=C2\C(=O)Nc3ccc(F)cc32)c1C [Sunitinib Malate (Sutent)] | 0.364
CCOc1ccc(Nc2nc(-c3c(C)nc4ccccn34)cs2)cc1 | 0.973
C=CC(=O)N1CCC[C@@H](n2nc(-c3ccc(Oc4ccccc4)cc3)c3c(N)ncnc32)C1 | 0.934
CS(=O)(=O)c1cccc(CNc2nc(Nc3ccc4c(c3)CCC(=O)N4)ncc2C(F)(F)F)c1 | 0.383
CC(NC(=O)c1ccccc1/N=C/c1c(O)ccc2ccccc12)c1ccccc1 (stereo not drawn) [Sirtinol] | 0.529
CN(Cc1cnc2nc(N)nc(N)c2n1)c1ccc(C(=O)N[C@@H](CCC(=O)O)C(=O)O)cc1 [Abitrexate (Methotrexate)] | 0.457
OCCn1cc(-c2cnc3nnn(Cc4ccc5ncccc5c4)c3n2)cn1 | 0.46
COc1cc(Nc2ncc(F)c(Nc3ccc4c(n3)NC(=O)C(C)(C)O4)n2)cc(OC)c1OC [R406(free base)] | 0.575
COc1cccc2c1C(=O)c1c(O)c3c(c(O)c1C2=O)C[C@@](O)(C(=O)CO)C[C@@H]3O[C@H]1C[C@H](N)[C@H](O)[C@H](C)O1 [Doxorubicin (Adriamycin)] | 0.968
CN(NC(=O)CC(=O)NN(C)C(=S)c1ccccc1)C(=S)c1ccccc1 [Elesclomol] | 0.988
CN(C)CCOc1ccc(/C(=C(/CCCl)c2ccccc2)c2ccccc2)cc1 [Toremifene Citrate (Fareston, Acapodene)] | 0.72
CN1CCN(CCOc2cc(OC3CCOCC3)c3c(Nc4c(Cl)ccc5c4OCO5)ncnc3c2)CC1 [Saracatinib (AZD0530)] | 0.544
CC(C)C[C@H](NC(=O)[C@H](Cc1ccccc1)NC(=O)c1cnccn1)B(O)O [Bortezomib (Velcade)] | 0.99
Cn1cncc1[C@@](N)(c1ccc(Cl)cc1)c1ccc2c(c1)c(-c1cccc(Cl)c1)cc(=O)n2C [Tipifarnib (Zarnestra)] | 0.536
COC(=O)c1ccc2c(C(=Nc3ccc(N(C)C(=O)CN4CCN(C)CC4)cc3)c3ccccc3)c(O)[nH]c2c1 [BIBF1120 (Vargatef)] | 0.375
CC[C@@H]1/C=C(\C)C[C@H](C)C[C@H](OC)[C@H]2O[C@@](O)(C(=O)C(=O)N3CCCC[C@H]3C(=O)O[C@H](/C(C)=C/[C@@H]3CC[C@H](Cl)[C@H](OC)C3)[C@H](C)[C@@H](O)CC1=O)[C@H](C)C[C@@H]2OC [Pimecrolimus] | 0.743
CN(C)CCOc1ccc(-c2nc(-c3ccncc3)c(-c3ccc4c(c3)CC/C4=N\O)[nH]2)cc1 | 0.441
COc1ccc(CCN2CCN(CCCc3ccccc3)CC2)cc1OC | 0.162
CNC(=O)c1cc(Oc2ccc(NC(=O)Nc3cc(C(C)(C)C)nn3-c3ccc4ncccc4c3)c(F)c2)ccn1 [DCC-2036 (Rebastinib)] | 0.633
CCC(C)(C)C(=O)O[C@H]1C[C@@H](C)C=C2C=C[C@H](C)[C@H](CC[C@@H]3C[C@@H](O)CC(=O)O3)[C@H]21 [Simvastatin (Zocor)] | 0.48
CCc1ccc(CCOc2ccc(CC3SC(=O)NC3=O)cc2)nc1 (stereo not drawn) [Pioglitazone (Actos)] | 0.506
O=C(O)C(Cc1c[nH]c2ccccc12)N1C(=O)c2ccccc2C1=O (stereo not drawn) | 0.381
